For 8 molecules, Potency results are on record in PubChem BioAssay (Tox21).

Assay [1] can be described thus: qHTS assay to identify small molecule antagonists of the glucocorticoid receptor (GR) signaling pathway - cell viability counter screen (AID 720693; note: nearly all actives have a fitted effect of over 55% in size; note: potency is the fitted concentration of half-maximal effect). (In general: qHTS replaces the single test concentration by a dilution series.)
The nature of assay [2]: qHTS assay for identifying genotoxic compounds that show differential cytotoxicity against isogenic chicken DT40 cell lines with known DNA damage response pathways - wild type cell line (AID 743012). Note: nearly all actives have a fitted effect of over 60% in size. Note: potency is the fitted concentration of half-maximal effect. Put shortly:
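Luminescent ATP viability signal (CellTiter-Glo, 30 min RT) recorded after wild type DT40 cells were incubated with compounds for 40 h at 37 C/5% CO2.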

The nature of assay [3]: qHTS assay for identifying genotoxic compounds that show differential cytotoxicity against isogenic chicken DT40 cell lines with known DNA damage response pathways - Rev3 mutant cell line (AID 743014). Note: nearly all actives have a fitted effect of over 55% in size. Note: potency is the fitted concentration of half-maximal effect.
Assay [4] is described as follows: qHTS assay for identifying genotoxic compounds that show differential cytotoxicity against isogenic chicken DT40 cell lines with known DNA damage response pathways - Rad54/Ku70 mutant cell line (AID 743015). Note: nearly all actives have a fitted effect of over 60% in size. Note: potency is the fitted concentration of half-maximal effect.
Assay [5] in a line: qHTS assay to identify small molecule antagonists of the androgen receptor (AR) signaling pathway - cell viability counter screen (AID 743033; note: nearly all actives have a fitted effect of over 45% in size; note: potency is the fitted concentration of half-maximal effect).
Assay [6] is described as follows: qHTS assay to identify small molecule antagonists of the androgen receptor (AR) signaling pathway using the MDA cell line - cell viability counter screen (AID 743041; note: nearly all actives have a fitted effect of over 45% in size; note: potency is the fitted concentration of half-maximal effect). Summed up: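 In this qHTS counter assay, fluorescence intensity after CellTiter-Fluor addition indicated viability of MDA-kb2 AR-luc cells given compounds and R1881 for 16 h at 37C.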
Assay [7] in a line: qHTS assay to identify small molecule antagonists of the thyroid receptor (TR) signaling pathway - cell viability counter screen (AID 743064). Note: nearly all actives have a fitted effect of over 50% in size. Note: potency is the fitted concentration of half-maximal effect. Put shortly:
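CellTiter-Fluor readout, 30 min at 37 °C/5% CO2, following 23.5 h incubation of GH3.TRE-Luc cells with test compound and 1 nM T3 (final).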

The target in assay [8] is Estrogen receptor (Homo sapiens) (UniProt P03372). In words: qHTS assay to identify small molecule antagonists of the estrogen receptor alpha (ER-alpha) signaling pathway (AID 743069; active = well fitted curve in the direction sought with a large enough effect in the signal ratio in the repeat runs, not every such curve was filed as active; the % refers to the signal ratio). Put shortly: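 A 17beta-estradiol challenge was applied right after compound transfer to ER-alpha-UAS-bla HEK293 cells previously kept in charcoal-stripped serum. Plates stood 18 hr at 37C and 5% CO2; fluorescence was read following 2 hr FRET substrate loading at room temperature.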
Estrogen receptor (Homo sapiens), sequence (P03372 whole entry, looked up): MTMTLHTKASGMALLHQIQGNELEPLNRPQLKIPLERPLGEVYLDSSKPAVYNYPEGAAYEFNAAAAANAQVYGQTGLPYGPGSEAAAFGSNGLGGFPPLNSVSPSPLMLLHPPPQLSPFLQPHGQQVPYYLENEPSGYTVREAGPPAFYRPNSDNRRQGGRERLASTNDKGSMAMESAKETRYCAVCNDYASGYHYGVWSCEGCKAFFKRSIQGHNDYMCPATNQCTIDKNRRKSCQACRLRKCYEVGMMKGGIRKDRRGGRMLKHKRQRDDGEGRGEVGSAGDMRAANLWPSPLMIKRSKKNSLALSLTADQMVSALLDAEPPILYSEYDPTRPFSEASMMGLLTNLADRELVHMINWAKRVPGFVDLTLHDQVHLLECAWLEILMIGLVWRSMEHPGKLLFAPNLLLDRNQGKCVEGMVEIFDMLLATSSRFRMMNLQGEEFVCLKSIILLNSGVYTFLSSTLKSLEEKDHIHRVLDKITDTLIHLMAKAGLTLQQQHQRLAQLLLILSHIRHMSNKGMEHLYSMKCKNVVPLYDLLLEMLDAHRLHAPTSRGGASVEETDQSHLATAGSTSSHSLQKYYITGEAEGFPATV

Assay [9] in a line: qHTS assay to identify small molecule antagonists of the estrogen receptor alpha (ER-alpha) signaling pathway - cell viability counter screen (AID 743074; calls by dose curve;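 note: HEK293 cells carrying ER-alpha-UAS-bla reporter stimulated with 17beta-estradiol; nearly all actives have a fitted effect of over 45% in size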; note: potency is the fitted concentration of half-maximal effect).
In assay [10] the target is Estrogen receptor (Homo sapiens) (UniProt P03372). Briefly: qHTS assay to identify small molecule agonists of the estrogen receptor alpha (ER-alpha) signaling pathway (AID 743075; calls by dose curve;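 note: HEK293 GripTite cells with ER-alpha and UAS-driven beta-lactamase reporter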).
The target is the same in assay [11]. In words: qHTS assay to identify small molecule agonists of the estrogen receptor alpha (ER-alpha) signaling pathway using the BG1 cell line (AID 743079). Note: nearly all actives have a fitted effect of over 20% in size. Note: potency is the fitted concentration of half-maximal effect.
The nature of assay [12]: qHTS assay to identify small molecule antagonists of the estrogen receptor alpha (ER-alpha) signaling pathway using the BG1 cell line (AID 743080; calls by dose curve;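 note: BG1 cells stimulated with 17beta-estradiol alongside compound; nearly all actives have a fitted effect of over 25% in size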). The conditions noted are these: BG1Luc4E2 ERE-luciferase antagonist mode, luminescence; activity change, negative = inhibition: at 70.3 µM (top of the series). Summed up:
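BG1-Luc-4E2 cells (endogenous full-length ER-alpha, 4xERE luciferase) hormone-starved 5 days in charcoal-stripped FBS, plated 4,000/well for 24 h, then compound plus 17beta-estradiol for 21.5 h at 37 C; ONE-Glo luminescence read.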

The nature of assay [13]: qHTS assay to identify small molecule antagonists of the estrogen receptor alpha (ER-alpha) signaling pathway using the BG1 cell line - cell viability counter screen (AID 743081).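 Note: compound given together with 17beta-estradiol as the ER stimulus; nearly all actives have a fitted effect of over 45% in size.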 Note: potency is the fitted concentration of half-maximal effect.
In another assay the target is Aromatase (Homo sapiens) (UniProt P11511). Briefly: qHTS assay to identify aromatase inhibitors (AID 743083). Note: nearly all actives have a fitted effect of over 55% in size. Note: potency is the fitted concentration of half-maximal effect.
Aromatase (Homo sapiens), sequence (P11511 whole entry, looked up): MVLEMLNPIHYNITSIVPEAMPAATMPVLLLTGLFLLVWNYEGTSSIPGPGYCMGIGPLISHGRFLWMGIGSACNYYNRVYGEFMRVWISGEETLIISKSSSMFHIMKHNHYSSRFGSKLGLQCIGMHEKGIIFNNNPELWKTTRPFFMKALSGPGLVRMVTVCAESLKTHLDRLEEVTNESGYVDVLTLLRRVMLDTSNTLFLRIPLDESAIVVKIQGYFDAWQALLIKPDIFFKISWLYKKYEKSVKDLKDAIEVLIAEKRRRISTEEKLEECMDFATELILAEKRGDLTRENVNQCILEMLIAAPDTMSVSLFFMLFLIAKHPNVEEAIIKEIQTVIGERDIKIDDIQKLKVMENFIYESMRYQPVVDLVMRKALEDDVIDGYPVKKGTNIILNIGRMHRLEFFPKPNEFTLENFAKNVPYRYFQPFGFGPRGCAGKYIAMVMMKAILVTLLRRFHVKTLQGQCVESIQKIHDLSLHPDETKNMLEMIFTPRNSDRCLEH
Assay [14] can be described thus: qHTS assay to identify small molecule antagonists of the thyroid receptor (TR) signaling pathway (AID 743065). Note: nearly all actives have a fitted effect of over 55% in size. Note: potency is the fitted concentration of half-maximal effect. Put shortly: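 GH3.TRE-Luc rat pituitary cells carrying two TR response elements driving luciferase were plated for 4 h, given compound plus 1 nM T3 (final), and incubated 23.5 h at 37 C. ONE-Glo luminescence measured reporter inhibition; CellTiter-Fluor fluorescence tracked cytotoxicity.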

The subject of assay [15] is thyroid hormone receptor (rat, GH3 cells). Briefly: qHTS assay to identify small molecule agonists of the thyroid receptor (TR) signaling pathway (AID 743066; calls by dose curve; note: potency is the fitted concentration of half-maximal effect).

The structures appear in SMILES notation. Values joined by “and” are separate entries in the source; they are usually repeats but may differ in a detail not shown here. Equal entries are not always repeated. Inconclusive results are not listed. Some compounds were tested as several samples or in several runs, with calls that do not always agree. Active and inactive are the calls of the source. Unless noted, calls come from the whole dose curve; as a rule, active = well fitted curve in the direction sought with a large enough effect in the repeat runs; inconclusive = weak or mixed curves; inactive = no such curve, though single readings can be large; an effect the other way counts as inactive or inconclusive.

Take `CS(=O)(=O)OCCCCOS(C)(=O)=O`: the Potency result in assay [1], in assay [2], in assay [3], in [4], in assay [5] and in [6] was “inactive” in each case. Also, the Potency entry in assay [7], in assay [8], in assay [9], in assay [10], in assay [12] and in [13] was “inactive” each time. For the same molecule, the Potency entry with Aromatase (Homo sapiens) was “inactive”. In addition, in assay [11], the Potency is 11.9 µM (active) and inactive.
`Cc1cn([C@H]2C=C[C@@H](CO)O2)c(=O)[nH]c1=O`: the Potency entry in assay [1], in [2], in assay [3], in [4], in assay [5] and in [6] was “inactive” in each case. For the same molecule, the Potency result (in [7]; in [14]; in [15]; in [9]; in assay [13]; with Aromatase (Homo sapiens)) was “inactive” throughout.
On to `Cc1cc(C)nc(NS(=O)(=O)c2ccc(N)cc2)n1`, for which the Potency result in [1], in assay [2], in assay [3], in assay [4], in assay [5] and in assay [6] was “inactive” each time. The Potency entry (in assay [7]; in assay [14]; in assay [9]; in [13]; in the assay with Aromatase (Homo sapiens)) was “inactive” in each case. Moreover, the Potency result in [15] is “inactive and 69.4 µM (active)”.
With `Nc1ccc(S(N)(=O)=O)cc1`, the Potency entry in assay [1], in [2], in assay [5], in [6], in [7] and in assay [14] was “inactive” each time. In addition, the Potency entry (in assay [9]; in assay [13]; with Aromatase (Homo sapiens)) was “inactive” throughout. Besides, the Potency was 68.9 µM (active) and inactive in assay [3]; “inactive and 61.4 µM (active)” in assay [4]; “inactive and 9.74 µM (active)” in assay [15].
Regarding `O=C1c2c(O)cccc2Cc2cccc(O)c21`, the Potency result in assay [1], in assay [2], in [3], in assay [4], in assay [5] and in assay [6] was “inactive” throughout. Besides, the Potency entry (in [7]; in [14]; in assay [15]; in assay [9]; in [13]; with Aromatase (Homo sapiens)) was “inactive” each time.
As to `CC(=O)Nc1c(I)c(NC(C)=O)c(I)c(C(=O)O)c1I`, the Potency result in assay [1], in assay [2], in [3], in assay [4], in assay [5] and in assay [6] was “inactive” in each case. Besides, the Potency result in [7], in assay [15], in assay [9] and in assay [13] was “inactive” each time.
On to `O=C1O[C@H]([C@@H](O)CO)C(O)=C1O`, for which the Potency result in assay [1], in assay [5], in assay [6], in assay [7], in assay [9] and in [13] was “inactive” each time. Also, in the assay with Aromatase (Homo sapiens), the Potency entry is “inactive”. Moreover, the Potency result is “inactive and 54.5 µM (active)” in [2]; “inactive and 21.7 µM (active)” in assay [3]; “inactive and 48.6 µM (active)” in [4]; “inactive and 34.3 µM (active)” in assay [15].
With `CCCCCCCCCCCC[N+](C)(C)Cc1ccccc1`, the Potency in [1] is 8.49 µM (active) and 19.1 µM (active) and 18.9 µM (active); in assay [2], 422 nM (active) and 151 nM (active) and 1.05 µM (active); in assay [3], 298 nM (active) and 67.3 nM (active) and 1.05 µM (active); in assay [4], 668 nM (active) and 107 nM (active) and 1.05 µM (active); in [5], 21.3 µM (active) and 19.1 µM (active) and 21.2 µM (active); in assay [6] it was 29.8 µM (active) and 23.9 µM (active) and 37.4 µM (active). For the same molecule, the Potency is 5.96 µM (active) and 12 µM (active) and 14.9 µM (active) in assay [7]; 5.31 µM (active) and 9.5 µM (active) and 11.8 µM (active) in assay [14]; 10.7 µM (active) and 24.1 µM (active) and 26.7 µM (active) in assay [9]; “inactive and 74.5 µM (active)” in assay [13]; 29.8 µM (active) and 42.4 µM (active) and 37.4 µM (active) with Aromatase (Homo sapiens). The Potency result in assay [15] was “inactive”.
